# Measurements as given in PubChem BioAssay AID602340 (Broad Institute, 2012).
# “And” between values parts separate entries of the source, which are not always exact repeats. Identical values can stand only once. About 2,600 (0.79%) of roughly 330,000 compounds were called active.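 The calls were made as follows: active = mean ATP rescue above about 67%, or every replicate alone reaching that limit (limit read from the data, passing the limit was not always enough); inconclusive = no clear call, values can overlap the other calls; inactive = mean under the limit and some replicate under it.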 The full list was thinned out, with actives kept by preference. Where a structure was tested more than once in an assay, its records may differ in their call.
# Experiment: protection of differentiated C2C12 cells from simvastatin – single point, plate reader, primary screen (AID 602340);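 also: myotubes were challenged with 10 µM simvastatin during compound exposure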
# Conditions: C2C12 myotubes + simvastatin, ATP luminescence, 48 h; at 7.49 µM; stronger effect = higher value; scaled: DMSO 0, geranylgeraniol control 100
row,SMILES,rescue of ATP level
1,CN1C(=O)c2cc(NC(=O)c3ccc(Cl)cc3)ccc2OC[C@H]2O[C@H](CC(=O)O)CC[C@H]21,-6.44% (inactive)
2,CC(=O)c1c(C)n(-c2ccc(C)cc2)c2ccc(O)cc12,-0.235% (inactive)
3,CN(C)CCCNC(=O)C[C@H]1C=C[C@@H](NC(=O)Cc2cccnc2)[C@H](CO)O1,-16.4% (inactive)
4,C[C@H]1CN([C@@H](C)CO)C(=O)c2cccc(NC(=O)Nc3ccc(C(F)(F)F)cc3)c2O[C@H]1CN(C)CC1CCCCC1,88.7% (active)
5,C[C@H]1CN([C@@H](C)CO)C(=O)Cc2cc(NS(=O)(=O)c3ccc(F)cc3)ccc2O[C@H]1CN(C)Cc1ccc(C(F)(F)F)cc1,15.6% (inactive)
6,C[C@@H]1CN([C@@H](C)CO)C(=O)c2cccc(NC(=O)Nc3ccc(F)cc3)c2O[C@@H]1CN(C)C(=O)Nc1ccccc1,7.96% (inactive)
7,C[C@@H]1CN([C@@H](C)CO)C(=O)c2cccc(NS(=O)(=O)c3ccc(F)cc3)c2O[C@H]1CN(C)C(=O)NC1CCCCC1,88.2% (active) and -10.4% (inactive)
8,COc1cc(/C=N\NC(=O)CNC(=O)c2cccc([N+](=O)[O-])c2)ccc1O,110% (active)
9,CCN1CCN(CCCCOc2ccccc2F)CC1,12.7% (inactive)
10,Cc1noc(C)c1NC(=O)Nc1ccc2c(c1)CC(=O)N([C@@H](C)CO)C[C@H](C)[C@H](CN(C)S(=O)(=O)c1c(C)noc1C)O2,-4.37% (inactive)
11,COc1ccccc1-c1ccc2c(c1)O[C@@H](CN(C)CC1CCOCC1)[C@H](C)CN([C@@H](C)CO)S2(=O)=O,-91.2% (inactive)
12,C[C@@H]1CN([C@@H](C)CO)C(=O)c2cc(C3=CCCCC3)cnc2O[C@H]1CN(C)CC1CCOCC1,-11.9% (inactive)
13,COc1ccc(-c2cc(C(=O)n3cnc4ccccc43)c3ccccc3n2)cc1,87.1% (active)
14,CC(C)NC(=O)N(C)C[C@H]1Oc2ccc(N(C)C)cc2C(=O)N([C@@H](C)CO)C[C@H]1C,70.4% (active)
15,O=C(NCc1ccco1)c1ccc(Cn2c(=O)c3sccc3n(Cc3ccc(F)cc3)c2=O)cc1,-13.7% (inactive)
16,CCc1ccc(N2CC(C(=O)Nc3ccc(S(=O)(=O)Nc4nccs4)cc3)CC2=O)cc1 (centres undefined),2.04% (inactive)
17,CC(=O)Nc1ccc(C(=O)CSc2nc3ccc(C)cc3[nH]2)cc1,107% (active)
18,COCC(=O)Nc1ccc2c(c1)C(=O)N(C)[C@@H]1CC[C@H](CC(=O)NCC3CCCCC3)O[C@H]1CO2,13.3% (inactive)
19,Cc1ccc(-n2nc3ccc(NC(=O)/C=C/c4ccco4)cc3n2)cc1C,97.3% (active)
20,O=c1c2ccccc2ncn1CCCCOc1ccccc1F,-4.17% (inactive)
21,Cc1c(Cl)c([N+](=O)[O-])nn1Cc1ccc(C(=O)N/N=C\c2cc(Cl)ccc2O)o1,74.2% (active)
22,CCCCCC(=O)Nc1ccc(S(=O)(=O)Nc2ccc(Cl)nn2)cc1,-2.2% (inactive)
23,CS(=O)(=O)Nc1ccc2c(c1)[C@H]1C[C@@H](CC(=O)NCCc3ccccc3)O[C@@H](CO)[C@H]1O2,3.14% (inactive)

row,SMILES,rescue of ATP level
1,CS(=O)(=O)N1CCN(c2cccc(Cl)n2)CC1,109% (active)
2,Cc1ccc(S(=O)(=O)Nc2ccc3c(c2)CC(=O)N([C@H](C)CO)C[C@@H](C)[C@H](CN(C)Cc2ccc(C(F)(F)F)cc2)O3)cc1,110% (active)
3,C=CCNC(=S)N/N=C/c1ccc(C)s1,5.1% (inactive)
4,O=C(/C=C/Sc1ncn[nH]1)c1ccc(Cl)cc1,122% (active)
5,CC(C)CC#Cc1cnc2c(c1)C(=O)N([C@H](C)CO)C[C@H](C)[C@H](CN(C)CC1CCOCC1)O2,17.7% (inactive)
6,O=C(C[C@@H]1C=C[C@H](NC(=O)c2ccc3c(c2)OCO3)[C@H](CO)O1)NCc1ccc(Oc2ccccc2)cc1,8.65% (inactive)
7,C[C@H]1CN([C@@H](C)CO)C(=O)Cc2cc(NC(=O)CCCCCC(=O)Nc3ccccc3N)ccc2O[C@@H]1CN(C)Cc1ccncc1,20.5% (inactive)
8,COc1ccc2nc(N3C(=O)C(O)=C(C(=O)c4ccco4)C3c3ccco3)sc2c1 (centres undefined),9.9% (inactive)
9,NC(N)=Nc1nc(-c2ccccc2)c2cc(Cl)ccc2n1,-791% (inactive)
10,CCn1nnnc1SCC(=O)c1ccc(C)cc1C,122% (active)
11,C/C(=C\c1ccccc1)C1NC(=O)c2c(sc3c2CCCC3)N1 (centres undefined),-22.3% (inactive)
12,O=C(C[C@@H]1CC[C@@H]2[C@H](COC[C@H](O)CN2C(=O)Nc2cccc(Cl)c2)O1)NCCCN1CCOCC1,-20.2% (inactive)
13,Cc1ccc(-c2nc(CS(=O)(=O)CC(=O)NCc3ccc4c(c3)OCO4)c(C)o2)cc1,28.8% (inactive)
14,CCOCCn1c(C(C)C)nc2ccccc21,-2.16% (inactive)
15,CNC(=O)C[C@H]1CC[C@H]2[C@H](COc3ccc(NC(=O)Nc4ccc(F)cc4)cc3C(=O)N2C)O1,17.2% (inactive)
16,COc1ccccc1-c1cn(CC[C@H]2CC[C@@H](NC(=O)Cc3ccccn3)[C@@H](CO)O2)nn1,5.82% (inactive)
17,O=C(Nc1ccccc1)N1C[C@@H]2[C@H](c3ccccc31)[C@H](CO)N2C(=O)c1ccccn1,-4.63% (inactive)
18,COc1ccc(C(=O)Nc2ccc3c(c2)OC[C@H](C)N(C(C)=O)C[C@@H](C)[C@@H](OC)CN(C)C3=O)cc1,-4.78% (inactive)
19,Cc1cc(C)n2nc(SCC(=O)NC(=O)NCc3ccco3)nc2n1,-3.52% (inactive)
20,Fc1ccccc1OCCCCn1cncn1,109% (active)
21,O=C(Nc1ccccc1-c1ccccc1)c1ccccc1[N+](=O)[O-],9.09% (inactive)
22,CCC1(CC)NC(=O)N(CC(=O)OCC(=O)NC(=O)c2ccccc2)C1=O,-1.1% (inactive)
23,O=C(C[C@H]1C=C[C@H](NC(=O)NC2CCCCC2)[C@H](CO)O1)NCc1ccccc1,2.53% (inactive)

row,SMILES,rescue of ATP level
1,C[C@@H]1CCCCO[C@H](CN(C)C(=O)Nc2cccc3ccccc23)[C@@H](C)CN([C@H](C)CO)C(=O)c2cc(NC(=O)Nc3ccc4c(c3)OCO4)ccc2O1,-47.9% (inactive)
2,COc1ccc(S(=O)(=O)N(C)C[C@H]2Oc3c(NC(=O)C4CCOCC4)cccc3C(=O)N([C@@H](C)CO)C[C@@H]2C)cc1,-29.4% (inactive)
3,CCN(CC)Cc1cc(C(C)=O)ccc1O,16.6% (inactive)
4,Cc1ccc(C(=O)NC23CC4CC(CC(C4)C2)C3)c(Cl)c1,-14.4% (inactive)
5,CNC(=S)N/N=C/c1ccc(OCc2ccccc2)c(Br)c1,10.8% (inactive)
6,Cc1cccc(C)c1N1CCN(S(=O)(=O)N2CCCCC2)CC1,-15% (inactive)
7,CCCNC(=O)N(C)C[C@@H]1Oc2ncc(-c3ccccc3F)cc2C(=O)N([C@@H](C)CO)C[C@H]1C,15.3% (inactive)
8,COCC(=O)N[C@H]1C=C[C@H](CC(=O)N2CCCCC2)O[C@H]1CO,6.62% (inactive)
9,CC=Cc1ccc2n(c1=O)C[C@@H]1[C@@H](CO)[C@H](C(=O)NCC)[C@H]2N1CCC(F)(F)F (mixture of isomers),12.8% (inactive)
10,COc1ccccc1NC(=O)N1C[C@H](O)COC[C@H]2O[C@H](CC(=O)NCCc3ccccc3)CC[C@@H]21,-6.91% (inactive)
11,C[C@@H]1CN([C@H](C)CO)C(=O)c2ccccc2-c2ccccc2CO[C@@H]1CN(C)S(=O)(=O)CC(F)(F)F,-2.03% (inactive)
12,C[C@@H]1CN([C@H](C)CO)C(=O)c2cccc(NS(=O)(=O)c3ccc(F)cc3)c2O[C@@H]1CN(C)C(=O)Nc1ccc(F)cc1,3.07% (inactive)
13,Cn1c(=O)n(C)c2cc(/C=N/NC(=O)c3cccc(Br)c3)ccc21,70.7% (active)
14,CO[C@H]1CN(C)C(=O)c2ccc(NC(=O)c3ccccc3F)cc2OC[C@H](C)N(C(=O)c2ccccc2F)C[C@H]1C,-0.874% (inactive)
15,C[C@@H]1CN([C@H](C)CO)C(=O)c2cc(C#CC3CC3)cnc2O[C@@H]1CN(C)Cc1cccc(C(=O)O)c1,-0.6% (inactive)
16,C[C@@H]1CN([C@@H](C)CO)C(=O)Cc2cc(NS(=O)(=O)c3cccs3)ccc2O[C@@H]1CN(C)S(=O)(=O)c1ccc(F)cc1,-10.2% (inactive)
17,O=C(N[C@@H]1CC[C@@H](CCNS(=O)(=O)Cc2ccccc2)O[C@@H]1CO)c1ccccc1F,-15% (inactive)
18,COc1ccc(NC(=O)N(C)C[C@H]2Oc3ncc(C#C[C@@H](C)O)cc3C(=O)N([C@H](C)CO)C[C@H]2C)cc1,12.8% (inactive) and -6.34% (inactive) and 21.2% (inactive)
19,Cc1ccc(C2(c3ccc(C)cc3)NC(=O)N(Cc3c(C)noc3C)C2=O)cc1,195% (active)
20,O=C(C1CCCN(S(=O)(=O)c2ccccc2)C1)N1CCN(c2ccc(F)cc2)CC1 (centres undefined),-8.18% (inactive)
21,O=C(/C=C/c1ccco1)Nc1ccc(Oc2ccccc2)cc1,-25.3% (inactive)
22,CNC[C@H]1Oc2ncc(C#Cc3ccccc3F)cc2C(=O)N([C@H](C)CO)C[C@H]1C,-12.3% (inactive)
23,C[C@@H]1CCCCO[C@@H](CN(C)Cc2ccc3c(c2)OCO3)[C@H](C)CN([C@@H](C)CO)C(=O)c2cc(NS(C)(=O)=O)ccc2O1,-0.957% (inactive)
